# Data reported in PubChem BioAssay AID504652 (National Center for Advancing Translational Sciences (NCATS), 2011).
# About 11,000 (3.1%) of roughly 360,000 compounds were called active. The list comes from a sample in which actives are over-represented; it also holds similar structures and randomly drawn compounds. Unmarked numbers belong to inactive results. No stated cut-off is given here; in the data, active means activity change below about -30%; inactive means the rest.
# Target: D(1A) dopamine receptor (Homo sapiens) (UniProt P21728)
# Sequence (P21728 whole entry, looked up): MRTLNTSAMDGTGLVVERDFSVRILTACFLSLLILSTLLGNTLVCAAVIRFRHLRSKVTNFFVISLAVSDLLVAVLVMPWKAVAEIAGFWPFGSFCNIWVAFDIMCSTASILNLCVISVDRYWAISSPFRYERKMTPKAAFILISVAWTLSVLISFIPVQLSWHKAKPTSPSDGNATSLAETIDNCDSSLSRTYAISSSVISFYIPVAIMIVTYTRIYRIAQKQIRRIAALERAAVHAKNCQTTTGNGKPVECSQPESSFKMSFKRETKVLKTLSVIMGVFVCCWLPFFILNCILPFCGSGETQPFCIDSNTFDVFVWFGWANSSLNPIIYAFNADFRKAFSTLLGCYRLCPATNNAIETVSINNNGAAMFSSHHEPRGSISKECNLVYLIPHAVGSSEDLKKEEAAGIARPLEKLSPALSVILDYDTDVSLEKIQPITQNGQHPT
# Experiment: Antagonist of Human D 1 Dopamine Receptor: qHTS
# Conditions: HEK293 TREx D1 cells, calcium flux, dopamine EC80; at 10 µM; active compounds read low
# Outline: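 Tetracycline-induced HEK293 T-REx cells with force-coupled D1 receptor were loaded with a no-wash calcium dye. Compound was added after a 10 s baseline and read kinetically for 180 s; EC80 dopamine was then added and calcium flux followed another 180 s.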
# On the % scale 0 is the no-effect control and ±100 the full control effect.
row,Compound,"activity change, negative = inhibition"
1,COc1ccc(Cl)cc1S(=O)(=O)N1CCC(c2ccncc2)CC1,8.07%
2,Cc1ccc(S(=O)(=O)NCCC(=O)OCC(=O)N(C)c2ccccc2)cc1,-1.79%
3,Fc1ccc(CNc2nc3ccccc3n3nnnc23)cc1,-50.2% (active)
4,CCOC(=O)c1cccc(NC(=O)Cn2cnc3nc4c(cc3c2=O)CCCC4)c1,17.9%
5,Cc1cc(C(=O)COC(=O)C2CC2)c(C)n1-c1ccc(F)cc1,-6.5%
6,Cc1ccccc1CSc1nc(-c2ccccc2)nc2c1Cc1c(CO)cnc(C)c1O2,-5.66%
7,CC1CCN(C(=O)C2CCN(S(=O)(=O)N3CCC4(CC3)OCCO4)CC2)CC1,-37.8% (active)
8,COc1cccc(Cn2c(CNS(=O)(=O)c3ccc(Cl)s3)nc3cccnc32)c1,25.3%
9,O=C(NCCOc1cccnc1)c1ccc(OC2CCN(Cc3ccccn3)CC2)cc1,-0.574%
10,Cc1ccc(-n2c(C)cc(/C=C(\C#N)C(=O)NCC3CCCO3)c2C)cc1 (stereo not drawn),-101% (active)
11,CCn1cc(C(=O)N/N=C(/C)c2ccc(F)cc2)c(=O)c2cc(F)c(N3CCCC3)cc21,1.71%
12,COCCCNC(=O)c1ccc(NC(=O)c2nsc3ccccc23)cc1,-4.68%
13,O=C(NCc1ccco1)/C(=C/c1cccc([N+](=O)[O-])c1)NC(=O)c1ccco1,-9.94%
14,CCOC(=O)c1c(CN2CCOCC2)n(-c2ccccc2)c2ccc(O)cc12,2.3%
15,CCCCSc1ncnc2c1sc1nc(N3CCOCC3)c3c(c12)CCCC3,3.48%
16,CCOC(=O)C1CCCN(CC(=O)Nc2cc(C)c3c(=O)oc4ccccc4c3n2)C1 (stereo not drawn),-9.54%
17,COc1ccc(NC(=O)c2ccc3nc(C(C)C)oc3c2)cc1OC,13.3%
18,CC(=O)N1CCCc2cc(S(=O)(=O)N3CCC(C(=O)NC4CCCCC4)CC3)ccc21,0.0767%
19,CC1=C(c2ccc(Cl)cc2)S(=O)(=O)N=C1N1CCN(c2cc(C)ccc2C)CC1,3.21%
20,CC1=C(C(=O)OCC2CCCCC2)C(c2c(F)cccc2Cl)CC(=O)N1 (stereo not drawn),-8.23%
21,Cc1ccccc1NC(=O)c1cc2c([nH]c1=O)CC(C)(C)CC2=O,-6.86%

row,Compound,"activity change, negative = inhibition"
1,CC(=O)c1cc(C#N)c(N2CCCCC2)nc1C,-36.9% (active)
2,N=c1n(CCc2ccccc2)c2ccccc2n1Cc1ccccc1F,-72.5% (active)
3,CC(C)N(Cc1nnc(-c2ccc(Cl)cc2)o1)C(=O)C1=COCCO1,2.43%
4,COc1ccc(C2NC(=O)N(C)C3=C2C(=O)N(c2ccc(C(=O)O)cc2)C3)cc1 (stereo not drawn),-10.6%
5,CCOc1ccc(C2CC(=O)c3c([nH]c(C(=O)OCc4ccccc4)c3C)C2)cc1 (stereo not drawn),-22.3%
6,COc1cccc(CNC(=O)Cn2ncn3c(cc4ccccc43)c2=O)c1,2.91%
7,O=C1CSC(=S)N1/N=C/c1ccc(O)c([N+](=O)[O-])c1,-20.2%
8,O=C(Nc1ccc(F)cc1F)c1cnn(-c2ccc(F)cc2)c1-n1cccc1,1.78%
9,CCCN1C(=O)C(O)(CC(=O)c2ccc(CC)cc2)c2cc(Br)ccc21 (stereo not drawn),-2.04%
10,COC(=O)c1ccccc1NC(=O)c1ccc2c(=O)n3c(nc2c1)CCCCC3,5.25%
11,Cc1ccc(NC(=O)OCCNC(=O)c2ccncc2)cc1,-26.6%
12,CCCCN(C)S(=O)(=O)c1ccc(C(=O)Nc2sc3c(c2C(N)=O)CC(C)(C)NC3(C)C)cc1,18.5%
13,Cc1cccc(CNC(=O)c2cnc3sc(N4CCCCC4)nn3c2=O)c1,1.97%
14,Cn1c(SCC(=O)N2CCCCC2)nc2c(c1=O)SCC2,-2.45%
15,COC(=O)c1sccc1NN1C(=O)c2ccccc2C1=O,-47.9% (active)
16,COC(=O)/C=C\C(=O)Nc1cccc([N+](=O)[O-])c1,16.7%
17,O=C(CNC(=O)c1ccc(Cl)cc1Cl)OC(C(=O)Nc1cc(C(F)(F)F)ccc1Cl)c1ccccc1 (stereo not drawn),6.17%
18,O=S(=O)(c1ccc(SCc2ccc(Br)cc2)nc1)N1CCOCC1,-43.1% (active)
19,Cc1ccc(NC(=O)CN2c3ccccc3S(=O)(=O)c3ccccc32)cc1F,-3%
20,CCCC(=O)Nc1ccc2oc(-c3ccc(O)c(Br)c3)nc2c1,-6.2%
21,O=C(OCc1cc(=O)n2ccsc2n1)C1(c2ccc(Cl)cc2)CC1,5.81%

row,Compound,"activity change, negative = inhibition"
1,NC(=O)C[C@@H]1NC(=O)CNC(=O)c2cc([N+](=O)[O-])cc(I)c2NCCC(C(N)=O)NC1=O (stereo partly drawn),-30.2% (active)
2,COc1cc2ccccc2cc1C(=O)Nc1ccc(S(=O)(=O)Nc2cc(C)on2)cc1,7.39%
3,S=C(NCc1ccco1)NCc1ccccc1Cl,-32.9% (active)
4,O=C1C=C(c2ccc(Cl)cc2)C(=O)N1Nc1ccccc1,-47.7% (active)
5,COc1cc2nc(SCC(=O)Nc3ccccc3F)n3nc(-c4ccccc4)nc3c2cc1OC,-6.83%
6,Cc1nc2ccn(Cc3cccs3)c(=O)c2cc1C(=O)NCc1ccc(Cl)cc1,-27.7%
7,COc1ccc(-c2ccc(=O)n(CC(=O)Nc3ccc(Br)cc3F)n2)cc1,27.5%
8,Fc1ccc(-c2nn(-c3ccccc3Cl)c3c2cnc2ccccc23)cc1,15%
9,Cc1ccc2cccc(NC(=O)C(C)Oc3ccc(C)c(C)c3)c2n1 (stereo not drawn),-2.12%
10,COc1ccccc1NC(=O)/C=C/C(N)=O,19.1%
11,O=C(NCc1ccc2c(c1)OCO2)c1c(O)nc2sccn2c1=O,2.36%
12,NS(=O)(=O)c1ccc(CNC(=O)c2cccc(Oc3ccccc3)c2)cc1,-38.4% (active)
13,O=C1CSc2ccc(S(=O)(=O)NCc3ccccc3)cc2N1,-44.7% (active)
14,CC(=O)O[C@H]1CC[C@@]2(C)[C@@H](CC[C@@H]3[C@@H]2CC[C@]2(C)[C@@H](C(C)(C)O)C[C@@H]32)C1,-15.9%
15,CCOC(=O)N1CCC(Nc2c(NCCN3CCN(c4cccc(Cl)c4)CC3)c(=O)c2=O)CC1,-24%
16,Cn1c(=O)c2c(-c3ccccc3Br)n(Cc3ccccc3)cc2n(C)c1=O,-11.3%
17,CCOC(=O)c1ccccc1NC(=O)CCc1c(C)nc2c(c1C)c(=O)n(C)c(=O)n2C,4.81%
18,Cc1ccc(-c2nn3c(=O)cc(CN4CCN(C(=O)Nc5cccc(C(F)(F)F)c5)CC4)nc3s2)cc1,4.59%
19,CCCN1CN=C(NS(=O)(=O)c2ccc(NC(C)=O)cc2)NC1,-3.05%
20,CCOc1ccc(OCc2ccc(C(=O)Nc3cccc(C)n3)o2)cc1,1.17%
21,O=C(Oc1ccc(C(=S)N2CCOCC2)cc1)c1ccc(F)cc1,-12.9%

row,Compound,"activity change, negative = inhibition"
1,O=C(c1ccc(F)c(S(=O)(=O)N2CCOCC2)c1)N(CCc1ccccc1)Cc1ccccc1,-39.2% (active)
2,COCCN(Cc1ccccc1)C(=O)Cc1ccc(S(=O)(=O)N2CCOCC2)s1,-46% (active)
3,CCCN1CCN(CCCNC(=O)c2ccc3nc(Cc4ccccc4)oc3c2)CC1,-1.19%
4,CCOC(=O)CN1C(C(=O)c2ccccc2)=C(OC(=O)C(C)(C)C)c2ccccc2S1(=O)=O,-13.9%
5,N#Cc1ccc(-c2cccs2)nc1SCc1ccc(Br)cc1,-3.69%
6,Cc1ccc(NC(=S)NCCc2ccc(Cl)cc2)c(C)c1,22.5%
7,O=C(O)C1CCN(S(=O)(=O)N2CCOCC2)CC1,0.172%
8,Cc1cc(C)n(-c2c(F)c(F)c(COC(=O)c3ccccc3)c(F)c2F)n1,-44% (active)
9,Cn1nnnc1SCCCNCc1cccc(OCc2ccc(Cl)cc2)c1,-15.2%
10,OCCC1CN(Cc2cccc(O)c2)CCN1CCc1ccccc1 (stereo not drawn),-42.3% (active)
11,O=S(=O)(NCCc1ccc(F)cc1)c1cccc2cccnc12,-44.7% (active)
12,O=C(NCc1ccccc1)c1ccc(CNc2c(N3CCCC3)c(=O)c2=O)cc1,-9.38%
13,COc1ccc(CNC(=O)c2cc3c(=O)[nH]c4ccc(C)cc4c3s2)c(OC)c1,1.68%
14,CNC(=O)CN1C(=O)c2cccnc2Sc2ccccc21,2.47%
15,CCOc1ncccc1C(=O)NCCc1ccc(OC)cc1,8.92%
16,N#Cc1ccc(C(c2nnnn2CCc2ccccc2)N2CCCCCC2)cc1 (stereo not drawn),10.7%
17,O=C(Nc1ccncc1)c1ccccc1[N+](=O)[O-],-0.321%
18,CC1Cc2ccccc2N1C(=O)CSc1nnc(C2CC2)n1C (stereo not drawn),-45.3% (active)
19,Cc1c(Cl)cccc1NC(=O)C1CCCN(c2ncnc3onc(C)c23)C1 (stereo not drawn),-3.12%
20,CCC(=O)N1c2ccccc2CC1C(=O)N1CCN(c2ccccc2F)CC1 (stereo not drawn),10.1%
